{"source": "PubChem BioAssay (EPA / NIEHS)", "note": "Records with an inconclusive call do not appear. Activity calls are given as the source filed them. The calls were made as follows: active = hit-call score of the fitted dose curve at least 0.9, where 1 is the maximum; inconclusive = response in the unintended direction; inactive = score below 0.9."}
{"system": "not listed separately", "assay": "ATG_M_06_TRANS: Attagene TRANS-FACTORIAL HepG2 Assay for M06 Transcription Factor (Internal Marker) (AID 2282983);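 also: reporter transcript level by RT-PCR then capillary electrophoresis fluorescence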", "conditions": "HepG2 Attagene TRANS M06 internal marker reporter", "outline": "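Transfect HepG2 with MRTUs → dose compounds 24 h → isolate RNA, oligo(dT) RT → PCR with reporter primers → 6-FAM primer extension → HpaI digest → CE fragment analysis. Positive direction vs DMSO.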"}
{"compound": "C#CC(O)CCC", "note": "(centres undefined)", "outcome": "inactive"}
{"compound": "O=C(O)C(F)(F)C(F)(F)C(F)(F)C(=O)O", "outcome": "inactive"}
{"compound": "CC(C)(C)c1cc(CCC(=O)OCC(COC(=O)CCc2cc(C(C)(C)C)c(O)c(C(C)(C)C)c2)(COC(=O)CCc2cc(C(C)(C)C)c(O)c(C(C)(C)C)c2)COC(=O)CCc2cc(C(C)(C)C)c(O)c(C(C)(C)C)c2)cc(C(C)(C)C)c1O", "outcome": "inactive"}
{"compound": "CC(C)Nc1ccc(NC(C)C)c2c1C(=O)c1ccccc1C2=O", "outcome": "inactive"}
{"compound": "CN(N=O)C(=O)N[C@@H]1[C@@H](O)[C@H](O)[C@@H](CO)O[C@@H]1O", "outcome": "inactive"}
{"compound": "OCCCCC(F)(F)C(F)(F)C(F)(F)C(F)(F)F", "outcome": "inactive"}
{"compound": "COC(F)(C(F)F)C(F)(F)F", "note": "(centres undefined)", "outcome": "inactive"}
{"compound": "N#CCCOCCC#N", "outcome": "inactive"}
{"compound": "O=C(c1ccccc1)c1ccc(Cl)cc1", "outcome": "inactive"}
{"compound": "N#Cc1ccccc1O", "outcome": "inactive"}
{"system": "not listed separately", "assay": "ATG_M_32_TRANS: Attagene TRANS-FACTORIAL HepG2 Assay for M32 Transcription Factor (Internal Marker) (AID 2282984);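 also: transcript level of a background control reporter unit measured by RT-PCR and capillary electrophoresis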", "conditions": "HepG2 Attagene TRANS M32 internal marker reporter", "outline": "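Human hepatoma HepG2, transient MRTU transfection, 24 h treatment. RNA → RT-PCR → fluorescent primer extension → HpaI digest (2 h, 37 C) → CE. Positive-direction fit vs DMSO.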"}
{"compound": "Brc1ccccn1", "outcome": "inactive"}
{"compound": "O=C1OC(=O)c2ccc3c4c(ccc1c24)C(=O)OC3=O", "outcome": "inactive"}
{"compound": "NCC(F)(F)C(F)(F)C(F)(F)C(F)(F)C(F)(F)C(F)(F)F", "outcome": "inactive"}
{"compound": "CC(C)(C)C(=O)C1C(=O)c2ccccc2C1=O", "outcome": "inactive"}
{"compound": "O=C1c2c(O)ccc(Nc3ccc(CCO)cc3)c2C(=O)c2c([N+](=O)[O-])ccc(O)c21", "outcome": "inactive"}
{"compound": "O=S(=O)(Cl)C(F)(F)C(F)(F)C(F)(F)C(F)(F)C(F)(F)C(F)(F)C(F)(F)C(F)(F)F", "outcome": "inactive"}
{"compound": "CC1=CCC(=O)O1", "outcome": "inactive"}
{"compound": "CC(O)C#CC(C)O", "note": "(centres undefined)", "outcome": "inactive"}
{"compound": "CC(C)OC(=O)COc1ccc(Cl)cc1Cl", "outcome": "inactive"}
{"compound": "CCn1c2ccccc2c2ccccc21", "outcome": "inactive"}
{"compound": "CCN(CCO)S(=O)(=O)C(F)(F)C(F)(F)C(F)(F)C(F)(F)C(F)(F)C(F)(F)C(F)(F)C(F)(F)F", "outcome": "inactive"}
{"compound": "NC(=O)C(F)(F)C(F)(F)C(F)(F)C(F)F", "outcome": "inactive"}
{"compound": "O=C1C=CC(=O)N1c1ccccc1", "outcome": "inactive"}
{"compound": "O=C(O)C(F)(F)OC(F)(F)C(F)(F)OC(F)(F)C(F)(F)OC(F)(F)F", "outcome": "inactive"}
{"compound": "O=C(F)C1(F)C(F)(F)C(F)(F)C(F)(F)C(F)(F)C1(F)F", "outcome": "inactive"}
{"compound": "CCCCOC(=O)[C@H](C)O", "outcome": "inactive"}
{"compound": "COCCC(=O)OC", "outcome": "inactive"}
{"compound": "Cc1ccc(S(=O)(=O)C(I)I)cc1", "outcome": "inactive"}
{"compound": "C#CC(O)CCC", "note": "(centres undefined)", "outcome": "inactive"}
{"compound": "O=C(O)C(F)(F)C(F)(F)C(F)(F)C(=O)O", "outcome": "inactive"}
{"compound": "CN(N=O)C(=O)N[C@@H]1[C@@H](O)[C@H](O)[C@@H](CO)O[C@@H]1O", "outcome": "inactive"}
{"compound": "OCCCCC(F)(F)C(F)(F)C(F)(F)C(F)(F)F", "outcome": "inactive"}
{"compound": "N#CCCOCCC#N", "outcome": "inactive"}
{"compound": "O=C(c1ccccc1)c1ccc(Cl)cc1", "outcome": "inactive"}
{"target": "Nuclear receptor subfamily 4 group A member 2 (Homo sapiens) (UniProt P43354)", "sequence (P43354 whole entry, looked up)": "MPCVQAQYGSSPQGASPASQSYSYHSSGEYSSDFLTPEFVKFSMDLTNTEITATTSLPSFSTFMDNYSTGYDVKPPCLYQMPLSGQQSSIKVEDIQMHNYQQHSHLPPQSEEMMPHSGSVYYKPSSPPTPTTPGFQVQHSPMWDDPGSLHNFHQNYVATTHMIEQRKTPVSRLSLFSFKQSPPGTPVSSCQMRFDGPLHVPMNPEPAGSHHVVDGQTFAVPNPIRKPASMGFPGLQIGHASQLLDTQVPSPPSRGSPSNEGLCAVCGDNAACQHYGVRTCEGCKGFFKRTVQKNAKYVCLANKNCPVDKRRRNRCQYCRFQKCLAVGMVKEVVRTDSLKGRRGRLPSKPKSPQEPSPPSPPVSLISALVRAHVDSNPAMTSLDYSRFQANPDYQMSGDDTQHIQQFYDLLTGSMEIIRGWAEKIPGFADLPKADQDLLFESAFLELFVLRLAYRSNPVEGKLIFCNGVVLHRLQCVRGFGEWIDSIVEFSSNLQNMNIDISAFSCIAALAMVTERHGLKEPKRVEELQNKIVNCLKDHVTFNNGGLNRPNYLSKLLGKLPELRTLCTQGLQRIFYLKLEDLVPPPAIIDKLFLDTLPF", "assay": "ATG_NURR1_TRANS: Attagene TRANS-FACTORIAL HepG2 Assay for human Nuclear Receptor Related Protein 1 (NURR1) (AID 2282985)", "conditions": "HepG2 Attagene TRANS reporter, mRNA readout", "outline": "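After 24 h chemical dosing, total RNA from transiently transfected HepG2 cells was reverse-transcribed and reporter cDNA PCR-amplified, FAM-labelled and analysed by capillary electrophoresis. Activity fitted in positive direction, DMSO as negative control.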"}
{"compound": "Brc1ccccn1", "outcome": "inactive"}
{"compound": "CC(C)(C)C(=O)C1C(=O)c2ccccc2C1=O", "outcome": "inactive"}
{"compound": "O=C1c2c(O)ccc(Nc3ccc(CCO)cc3)c2C(=O)c2c([N+](=O)[O-])ccc(O)c21", "AC50": "30.4 µM (active)"}
{"compound": "CC(C)OC=O", "outcome": "inactive"}
{"compound": "O=S(=O)(Cl)C(F)(F)C(F)(F)C(F)(F)C(F)(F)C(F)(F)C(F)(F)C(F)(F)C(F)(F)F", "outcome": "inactive"}
{"compound": "CC1=CCC(=O)O1", "outcome": "inactive"}
{"compound": "CC(O)C#CC(C)O", "note": "(centres undefined)", "outcome": "inactive"}
{"compound": "CC(C)OC(=O)COc1ccc(Cl)cc1Cl", "outcome": "inactive"}
{"compound": "CCn1c2ccccc2c2ccccc21", "outcome": "inactive"}
{"compound": "OCC(F)(F)C(F)(F)C(F)(F)CO", "outcome": "inactive"}
{"compound": "CCN(CCO)S(=O)(=O)C(F)(F)C(F)(F)C(F)(F)C(F)(F)C(F)(F)C(F)(F)C(F)(F)C(F)(F)F", "outcome": "inactive"}
{"compound": "CC1=CC2C3C=CC(C3)C2C1C", "note": "(centres undefined)", "outcome": "inactive"}
{"compound": "O=C1C=CC(=O)N1c1ccccc1", "outcome": "inactive"}
{"compound": "O=C=NCc1cccc(CN=C=O)c1", "outcome": "inactive"}
{"compound": "O=C(O)C(F)(F)OC(F)(F)C(F)(F)OC(F)(F)C(F)(F)OC(F)(F)F", "outcome": "inactive"}
